In the library only some 21% were active in any assay of this set; here they are far more common.
Pf growth 96h: Primary qHTS for delayed death inhibitors of the malarial parasite plastid, 96 hour incubation; P. falciparum luciferase reporter growth, 96 h; Potency, µM (doses to about 28.7 µM), hits mostly inhibitors; hit rate 6.9% among 320,000; AID 504834, 2011
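P. falciparum expressing integrated firefly luciferase, in erythrocytes at 2% hematocrit, 0.05% parasitemia, incubated with compounds 96 h at 37 C, 5% CO2. Growth inhibition read as loss of luminescence; two-generation exposure targets delayed-death apicoplast inhibitors.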
Pf growth 48h: Primary qHTS for delayed death inhibitors of the malarial parasite plastid, 48 hour incubation. P. falciparum luciferase growth in erythrocytes, 48 h. Potency, µM (highest dose often 28.7 µM), usual class: inhibitors. hit rate 5.9% among 310,000
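Erythrocytes infected with P. falciparum carrying an integrated firefly luciferase reporter (2% hematocrit, 0.1% parasitemia final) were exposed to compounds in RPMI 1640 with 0.5% Albumax at 37 C, 5% CO2. Growth inhibition was scored as reduced luminescence.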
Shiga toxin inh: A qHTS for Small Molecule Inhibitors of Shiga Toxin; Vero cells, Shiga toxin protein synthesis inhibition reporter; inhibition, % at 38.7 µM; hit rate 9.2% among 290,000; in the data active means inhibition mostly above about 28%, no sharp cut-off; inactive means mostly below about 43%
CHX counter: Cycloheximide Counterscreen for Small Molecule Inhibitors of Shiga Toxin; cell reporter, cycloheximide protein synthesis inhibition counterscreen; max response, %; hit rate 12% among 300,000; in the data active means max response mostly above about 13%, no sharp cut-off; inactive means mostly below about 14%; further: read at 38.3 µM for the half of the compounds with a filed dose
Giardia FBPA inh: qHTS Assay for Inhibitors of Fructose-1,6-bisphosphate Aldolase from Giardia Lamblia; Potency, µM (titrated, usually from 59.6 µM), hits mostly inhibitors; A8B2U2; hit rate 0.71% among 290,000; purified Giardia FBPA; further: nearly all actives have a fitted effect of over 55% in size
Target sequence (A8B2U2 whole entry, looked up): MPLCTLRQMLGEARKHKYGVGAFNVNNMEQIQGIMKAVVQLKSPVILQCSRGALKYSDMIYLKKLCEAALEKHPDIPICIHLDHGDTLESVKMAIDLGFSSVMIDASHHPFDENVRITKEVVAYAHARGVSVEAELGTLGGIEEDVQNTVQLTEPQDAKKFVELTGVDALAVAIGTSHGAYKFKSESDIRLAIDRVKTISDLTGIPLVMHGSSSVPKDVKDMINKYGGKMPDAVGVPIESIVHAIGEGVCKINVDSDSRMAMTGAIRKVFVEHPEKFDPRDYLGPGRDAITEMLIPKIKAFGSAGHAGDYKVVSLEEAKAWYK
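Giardia FBPA (40 nM reagent) was preincubated 10 min at RT with compound (up to 57.5 uM final), then substrate plus GAPDH/TPI/NAD/arsenate coupling system with diaphorase/resazurin was added; resorufin fluorescence (525/598 nm) was read after 20 min.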
NS1 function inh: qHTS Assay for Inhibitors of Influenza NS1 Protein Function; Potency, µM (top dose mostly 46.1 µM); hit rate 0.4% among 270,000; AID 2326, 2010; calls by dose curve; further: actives are rising curves; nearly all actives have a fitted effect of over 50% in size
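S. cerevisiae expressing influenza A NS1, grown in glucose, washed, then diluted 1:100 into pH 6.0 -URA galactose medium with 23 nl compound. Growth recovery read as OD600; NS1-free strain serves as control.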
Large screens that a line does not name were inactive. Unless noted, the call rests on the fitted dose curve; in most records, active means well fitted curve in the direction sought with a large enough effect; inconclusive means small, poorly fitted or top-dose-only effect, or another doubt; inactive means no such curve, though single readings can be large; an effect the other way counts as inactive or inconclusive.

COc1ccc(CNC(=O)c2ccc3c(c2)N(C)CCS3)cc1	Pf growth 96h inconclusive, CHX counter active
CCC1CCCCN1C(=O)CCNC(=O)Cn1cnc2ccccc2c1=O (configuration not stated)	none
CCCNC(=O)c1cc(-c2ccc(OC)cc2)n(CCCOC)c1C	Pf growth 48h 2.08µM
COc1ccc(C(=O)OCN2C(=O)c3ccccc3C2=O)cc1	none
Cc1ccc(S(=O)(=O)C2CS(=O)(=O)CC2O)cc1 (configuration not stated)	Pf growth 96h inconclusive (no result: Pf growth 48h)
CCn1c(C)cc(/C=C2/SC(=S)N(CC(=O)O)C2=O)c1C	none (no result: NS1 function inh)
CCOc1ccc(CC(=O)NNC(=O)NC2CCCCC2)cc1	none
CN1[C@@H]2CC[C@H]1CC(OC(=O)C1C=Nc3ccccc31)C2 (some centres not stated)	Pf growth 96h 13µM, Pf growth 48h inconclusive
O=C(Nc1ccc2c(c1)OCO2)c1cnccn1	Shiga toxin inh 88, CHX counter 21 (no result: NS1 function inh)
CN1CCN(C(=O)COc2ccc(N(C)S(=O)(=O)c3ccc(F)cc3)cc2)CC1	none (no result: NS1 function inh)
Cc1cccc(C(=O)OC(C)C(=O)N2CCc3ccccc3C2)c1C (configuration not stated)	Pf growth 96h inconclusive (no result: Shiga toxin inh, CHX counter, Giardia FBPA inh, NS1 function inh)
CCCCn1c(=O)n(CC(=O)Nc2ccc(OC)c(Cl)c2)c(=O)c2c1nc(CO)n2CCC	Pf growth 48h 10µM (no result: Pf growth 96h)
CC(=O)Nc1ccc(NC(=O)c2cc(-c3cc(C)c(C)cc3O)n[nH]2)cc1	Pf growth 96h inconclusive, Pf growth 48h 1.04µM
Fc1cccc(NC(=S)NNc2c3ccccc3nc3ccccc23)c1	Pf growth 48h 2.1µM (no result: NS1 function inh)
CCOc1ccc(NC(=O)NC2CCCCCCC2)cc1	Pf growth 96h inconclusive, Shiga toxin inh 91, CHX counter 51 (no result: Giardia FBPA inh)
COc1cccc(/C=C/C(=O)NNC(=O)c2ccco2)c1OC	none (no result: Shiga toxin inh, CHX counter, Giardia FBPA inh, NS1 function inh)
CC(C)C(=O)N1CCC2(CC1)Oc1ccc(Cl)cc1C(=O)C21CC(c2ccccc2)=NO1 (configuration not stated)	Pf growth 96h inconclusive, Pf growth 48h inconclusive
Cc1ccc(N2CC(C(=O)Nc3cccc(F)c3)CC2=O)cc1 (configuration not stated)	Pf growth 96h 2.3µM
COc1ccc(-c2cn[nH]c2-c2ccc(O)cc2O)cc1OC	Pf growth 96h 9.28µM, Pf growth 48h inconclusive
Cc1ccc2c(COC(=O)c3ccccc3Cl)cc(=O)oc2c1	Shiga toxin inh 59, CHX counter 42
COC(=O)[C@@]1(C)C[C@@H]1[C@@H](NC(=O)[C@@]1(C)C[C@@H]1[C@@H](NC(=O)[C@@]1(C)C[C@@H]1[C@@H](NC(=O)[C@@]1(C)C[C@@H]1[C@@H](NC(=O)OCc1ccccc1)c1ccccc1)c1ccccc1)c1ccccc1)c1ccccc1	none (no result: Pf growth 96h, Pf growth 48h, Shiga toxin inh, CHX counter, NS1 function inh)
COc1ccc(C(C)=O)c(Oc2cc(NN3CCCCC3)c([N+](=O)[O-])cc2[N+](=O)[O-])c1	none
Cc1cc(C=C(C#N)C#N)c(C)n1-c1ccccc1	Shiga toxin inh 108, CHX counter 22
COc1ccc2[nH]c(=O)c(CNc3ccccc3OC)cc2c1	Giardia FBPA inh inconclusive, NS1 function inh inconclusive
CCCCNC(=O)c1cc(-c2ccc(F)cc2)on1	Shiga toxin inh 51.8, CHX counter 34.7
N#Cc1nc(COc2ccccc2F)oc1NCCc1ccccc1	Pf growth 96h inconclusive, Shiga toxin inh 57, CHX counter 27
O=c1cc(CNc2ccc(Br)cc2)nc2sccn12	Shiga toxin inh 56, CHX counter 28
CCCCCc1cc(O)c2c3c(c(=O)oc2c1)CN(C)CC3	Pf growth 48h inconclusive
CCOC(=O)N1CCN(/C=C(\C#N)c2nc3ccccc3s2)CC1	Shiga toxin inh 82, CHX counter 15
O=C(CSC(=S)N1CCCC1)N1CCN(S(=O)(=O)c2ccccc2F)CC1	none (no result: Shiga toxin inh, CHX counter, Giardia FBPA inh, NS1 function inh)
CSc1nc2ccc(NC(=O)NC(=O)c3c(F)cccc3F)cc2s1	CHX counter 17
CN1CCN(C(=O)c2ccc(Cn3cc(Cl)cn3)o2)CC1	Pf growth 96h inconclusive
CCOC(=O)CCC(=O)O[C@H]1[C@H](O[C@@H]2[C@@H](C)[C@H](O[C@H]3C[C@@](C)(OC)[C@@H](O)[C@H](C)O3)[C@@H](C)C(=O)O[C@H](CC)[C@@](C)(O)[C@H](O)[C@@H](C)C(=O)[C@H](C)C[C@@]2(C)O)O[C@H](C)C[C@@H]1N(C)C	Pf growth 96h 5.2µM
O=C(Nc1ccccc1)N1CCCC(CNS(=O)(=O)Cc2ccccc2)C1 (configuration not stated)	CHX counter 13
CCOC(=O)C(=O)Nc1ccc(Oc2ccccc2)cc1	none
Cc1c(/C=N\NC(=O)c2c[nH]c3ccccc23)cnn1C	Shiga toxin inh 46, CHX counter 15 (no result: NS1 function inh)
COc1cccc(C(C(=O)NC2CCCCC2)N(C(=O)c2cccs2)c2ccc3c(c2)OCO3)c1 (configuration not stated)	Pf growth 48h 10.4µM
COc1ccc(C(=O)NCc2nnc(SCC(=O)Nc3cc(Cl)ccc3OC)o2)cc1	none
COc1cc(NC(=O)COC(=O)c2ccccc2SCC(=O)N2CCCC2)cc(OC)c1	Pf growth 48h inconclusive (no result: Shiga toxin inh, CHX counter, Giardia FBPA inh, NS1 function inh)
Cc1nnc2sc(-c3ccc(NC(=O)CSc4ccc(Cl)cc4)cc3)nn12	Pf growth 96h inconclusive, Pf growth 48h 5.2µM
COc1ccc(CN2C(=O)C(O)(CC(=O)c3ccc4c(c3)OCO4)c3ccccc32)cc1OC (configuration not stated)	Pf growth 96h 5.9µM (no result: Pf growth 48h)
Cc1ccc2c(c1)nnn2C1CCN(CC(=O)N2CCN(c3ccc(F)cc3)CC2)CC1	none (no result: Pf growth 48h)
CCCn1c(C2CCCN2c2nc(-c3cccc(Br)c3)cs2)nc2cc(Cl)c(Cl)cc21 (configuration not stated)	Pf growth 96h 9.28µM, Pf growth 48h 11.7µM, Giardia FBPA inh inconclusive
COc1cc(C(=O)N[C@H](C(=O)Nc2nnc(C3CC3)s2)C(C)C)cc(OC)c1OC	Pf growth 96h inconclusive, Pf growth 48h inconclusive
COc1ccc(CCNC(=O)c2nnn(-c3cccc(C)c3)c2N)cc1OC	none (no result: Pf growth 96h)
CN1CCSc2ccc(C(=O)NCc3ccccc3F)cc21	Shiga toxin inh 35, CHX counter 28
Cn1c(CO)cnc1-c1ccccc1	none
CSCC(=O)NCC1(N(C)Cc2ccccc2)Cc2ccccc2C1	none
CC(C)CN(CC#N)CC(C)C	none (no result: Pf growth 96h, Pf growth 48h, Shiga toxin inh, CHX counter, Giardia FBPA inh)
CC(C)/C(=N/[N+](C)(C)C)c1ccccc1	none (no result: Pf growth 96h, Pf growth 48h, Shiga toxin inh, CHX counter, Giardia FBPA inh)
O=C(NC1CC2CCCC(C1)N2Cc1ccccc1)c1ccc([N+](=O)[O-])cc1 (configuration not stated)	Pf growth 96h 0.37µM
O=C(CN1C2CCCC1CC(NC(=O)c1ccccc1)C2)Nc1nccs1 (configuration not stated)	Pf growth 96h 9.3µM, Pf growth 48h inconclusive

Screening data (PubChem)
